Screening results deposited in PubChem by National Center for Advancing Translational Sciences (NCATS).
Pf growth 96h – Primary qHTS for delayed death inhibitors of the malarial parasite plastid, 96 hour incubation; P. falciparum luciferase reporter growth, 96 h; Potency, µM (top dose mostly 28.7 µM), hits mostly inhibitors; 320,000 tested, 6.9% active; AID 504834, 2011; active means well fitted inhibition curve with a large enough effect; inconclusive means small, poorly fitted or top-dose-only effect, or another doubt; inactive means no such curve, though single readings can be large or run the other way
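Cell-based qHTS: luciferase-tagged P. falciparum in erythrocytes (2% hematocrit, 0.05% parasitemia final) incubated with compounds for 96 hours, 37 C, 5% CO2; luciferase detection reagent then added and luminescence measured.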
NS1 inh – qHTS Assay for Inhibitors of Influenza NS1 Protein Function; Potency, µM (highest dose often 46.1 µM); 270,000 tested, 0.4% active; AID 2326, 2010; further: actives are rising curves; nearly all actives have a fitted effect of over 50% in size
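S. cerevisiae expressing influenza A NS1, grown in glucose, washed, then diluted 1:100 into pH 6.0 -URA galactose medium with 23 nl compound. Growth recovery read as OD600; NS1-free strain serves as control.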
SARS PLP yeast – qHTS of Yeast-based Assay for SARS-CoV PLP | 330,000 tested, 0.19% active | S. cerevisiae expressing SARS-CoV PLpro, growth rescue | Potency, µM (highest dose often 32.9 µM), most hits filed as activators | AID 485353, 2010; further: nearly all actives have a fitted effect of over 55% in size
Shiga toxin inh – A qHTS for Small Molecule Inhibitors of Shiga Toxin; Vero cells, Shiga toxin protein synthesis inhibition reporter; AID 2315, 2010; inhibition, % at 38.7 µM; 290,000 tested, 9.2% active; in the data active means inhibition mostly above about 28%, no sharp cut-off; inactive means mostly below about 43%
Pf growth 48h – Primary qHTS for delayed death inhibitors of the malarial parasite plastid, 48 hour incubation; P. falciparum luciferase growth in erythrocytes, 48 h; Potency, µM (titrated, usually from 28.7 µM), actives largely listed as inhibitors; 310,000 tested, 5.9% active; AID 504832, 2011; active means well fitted inhibition curve with a large enough effect; inconclusive means small, poorly fitted or top-dose-only effect, or another doubt; inactive means no such curve, though single readings can be large or run the other way
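Growth was read as firefly luciferase luminescence after a 48 h, 37 C, 5% CO2 exposure of compounds to reporter-bearing P. falciparum cultures (0.1% parasitemia, 2% hematocrit final) in Albumax-supplemented RPMI 1640.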
Cycloheximide cs – Cycloheximide Counterscreen for Small Molecule Inhibitors of Shiga Toxin. cell reporter, cycloheximide protein synthesis inhibition counterscreen. max response, %. 300,000 tested, 12% active; in the data active means max response mostly above about 13%, no sharp cut-off; inactive means mostly below about 14%; further: read at 38.3 µM for the half of the compounds with a filed dose
Hits are given with their value; – = inactive; ? = inconclusive; · = no result shown; [ ] = remark or other dose. Shown are actives, neighbours in structure and some others; about 21% of the full set was active somewhere. Unless noted, the call rests on the fitted dose curve.

SMILES	Pf growth 96h	NS1 inh	SARS PLP yeast	Shiga toxin inh	Pf growth 48h	Cycloheximide cs
O=C(NC(=S)Nc1ccccc1O)c1ccc(Cl)cc1Cl	–	–	–	94	–	30
O=C(Nc1ccccc1N1CCCCC1)C1CCN(S(=O)(=O)c2cccc(C(F)(F)F)c2)CC1	?	·	–	·	8.3µM	·
COC(=O)c1ccc(CNC(=O)c2cc3ccccc3oc2=O)cc1	–	–	–	–	–	–
COCCN1Cc2cccc(C(=O)Nc3ccc(S(=O)(=O)N4CCCCC4)cc3)c2C1=O	–	–	–	–	?	–
COc1ccccc1CC(=O)Nc1cccc(S(=O)(=O)N2CCOCC2)c1	?	–	–	–	–	–
CN1CCC(NCCC(c2ccc(F)cc2)c2ccc(Cl)cc2)CC1 (stereo not given)	1.85µM	–	–	–	1.65µM	–
COc1cccc(Nc2nc(N)nc(CCl)n2)c1	?	–	–	146	?	57
COc1ccc(NC(=O)C2C(=O)N(CCO)C3(C)CC2c2ccccc2O3)cc1 (stereo not given)	–	–	–	–	–	–
CCOc1ccccc1N1CCN(C(=O)c2ccc(OCC(=O)N3CCOCC3)c(OC)c2)CC1	–	–	–	–	–	–
COC(=O)[C@]1(Cc2ccccc2)N[C@H](CN(C)C(=O)Nc2ccc(OC)cc2)[C@@H]2C(=O)N(Cc3ccccc3)C(=O)[C@@H]21	·	·	–	·	·	·
COc1ccc(OC)c(NC(=O)CCN2CC(C)OC(C)C2)c1 (stereo not given)	1.9µM	–	–	–	–	–
Nc1ccnn1Cc1ccncc1	–	–	–	–	–	–
O=C(NN=C1CCN(Cc2ccccc2)CC1)c1cc(Br)ccc1O	1.85µM	·	–	–	–	–
O=C(O)c1cc(-c2ccccc2)n[nH]1	–	–	–	–	–	–
CCN(Cc1ccncc1)Cc1ccc(Br)cc1	?	–	–	–	?	–
COc1cc(CN2CCC(CO)(CCOc3ccccc3)CC2)cc(OC)c1	11.7µM	–	–	–	11.7µM	–
CN(C(=O)CSc1nnc(CN2CCCC2)n1Cc1ccccc1)c1ccccc1	?	·	–	·	11.7µM	·
COCCNC(=O)/C(C#N)=C/c1ccc(O)cc1	–	–	–	–	–	18.8
CN1C(=O)N(C)C(=O)C2(Sc3ccccc3C2=O)C1=O	–	–	–	–	·	–
C[C@H](NC(=O)c1ccco1)C(=O)OCC(=O)N1CC(=O)Nc2ccccc21	·	·	–	·	·	·
C/C(N)=C(/C#N)C(=O)CSc1nnc(-c2ccc3c(c2)OCO3)o1	·	–	–	99	–	44
COC(=O)c1c(NC(=O)C2C3CCC(C3)C2C(=O)O)sc2c1CCCCC2 (stereo not given)	?	–	–	51	–	–
Nc1ccccc1SC1CC(=O)N(Cc2ccccc2)C1=O (stereo not given)	–	·	–	–	–	–
CCCn1nnc(NC(=O)c2ccc(F)cc2)n1	–	–	–	57	–	48
CCn1cc(/C=C(\NC(=O)c2ccccc2F)C(=O)NCCCn2ccnc2)c2ccccc21	?	–	–	–	–	–
SMILES	Pf growth 96h	NS1 inh	SARS PLP yeast	Shiga toxin inh	Pf growth 48h	Cycloheximide cs
COc1cc(F)c(S(=O)(=O)N2CCN(S(=O)(=O)c3ccc4c(c3)OCCO4)CC2)c(F)c1	·	·	·	–	·	–
Cc1ccc(NCc2ccc(O)c3ncccc23)cc1C	?	–	–	54	–	36
CCOC(=O)/C(=C/c1ccc(OC(=O)c2ccccc2)cc1)C(C)=O	–	–	–	39	–	–
Cc1ccc(C(=O)NC(=S)Nc2ccc(NC(=O)c3cccs3)cc2)cc1[N+](=O)[O-]	9.3µM	–	–	–	–	–
Cc1ccc(C)n1-c1ccc(C(=O)NN)s1	?	·	–	26	?	26
O=C(Nc1ccc(Br)cc1)c1cccc2c1C(=O)N(C1CCCCC1)C2	–	–	–	–	?	–
O=S(=O)(NCCc1ccccc1)c1ccc(Br)s1	–	–	–	–	–	–
O=C(Cn1nnc2ccccc2c1=O)N[C@@H](Cc1ccccc1)C(=O)O	–	–	–	–	–	–
Cc1ccc(S(=O)(=O)NNC(=O)CCCCC(=O)NNS(=O)(=O)c2ccc(C)cc2)cc1	–	·	–	–	–	–
CCC(NC(=O)Cc1c(C)c2cc3c(cc2oc1=O)OC(C)(C)CC3)C(=O)O (stereo not given)	–	–	–	–	–	21
